# Publication PMC5540273 (PLoS ONE, 2017)
# Key:
# Conditions in all cases: concentration: 1 μM, replicates: in singlicate; n = 1
# HPK1 = test system: HPK1
# HUNK = test system: HUNK
# ICK = test system: ICK
# IGF1R = test system: IGF1R
# IKK-alpha = test system: T1, IKK-alpha
# T1 construct: gene CHUK
# IKK-beta = test system: T2, IKK-beta
# T2 construct: gene IKBKB
# IKK-epsilon = test system: T3, IKK-epsilon
# T3 construct: gene IKBKE
# INSRR = test system: INSRR
# INSR = test system: INSR
# IRAK1 = test system: IRAK1
# IRAK3 = test system: IRAK3
# IRAK4 = test system: IRAK4
# ITK = test system: ITK
# [1] = test system: JAK1(JH1domain-catalytic)
# [2] = test system: JAK1(JH2domain-pseudokinase)
# [3] = test system: JAK2(JH1domain-catalytic)
# [4] = test system: JAK3(JH1domain-catalytic)
# JNK1 = test system: T4, JNK1
# T4 construct: gene MAPK8
# JNK2 = test system: T5, JNK2
# T5 construct: gene MAPK9
# JNK3 = test system: T6, JNK3
# T6 construct: gene MAPK10
# 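Further: KINOMEscan kinase panel screen.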
smiles,measurement,setting,value
O=c1cc(N2CCOCC2)nc2n(Cc3cccc4ccccc34)ccn12 [GSK2333389],%Inh,HPK1,5%
same,%Inh,HUNK,0%
same,%Inh,ICK,0%
same,%Inh,IGF1R,4%
same,%Inh,IKK-alpha,29%
same,%Inh,IKK-beta,17%
same,%Inh,IKK-epsilon,0%
same,%Inh,INSRR,0%
same,%Inh,INSR,0%
same,%Inh,IRAK1,13%
same,%Inh,IRAK3,0%
same,%Inh,IRAK4,20%
same,%Inh,ITK,21%
same,%Inh,[1],7%
same,%Inh,[2],0%
same,%Inh,[3],17%
same,%Inh,[4],0%
same,%Inh,JNK1,21%
same,%Inh,JNK2,0%
same,%Inh,JNK3,0%
Cc1c(Cn2c(C)nn3c(=O)cc(N4CCOC(C)C4)nc23)cccc1C(F)(F)F (stereo not drawn) [GSK2344444],%Inh,HPK1,9%
same,%Inh,HUNK,0%
same,%Inh,ICK,0%
same,%Inh,IGF1R,7%
same,%Inh,IKK-alpha,12%
same,%Inh,IKK-beta,18%
same,%Inh,IKK-epsilon,5%
same,%Inh,INSRR,3%
same,%Inh,INSR,17%
same,%Inh,IRAK1,0%
same,%Inh,IRAK3,0%
same,%Inh,IRAK4,13%
same,%Inh,ITK,7%
same,%Inh,[1],2%
same,%Inh,[2],0%
same,%Inh,[3],19%
same,%Inh,[4],38%
same,%Inh,JNK1,0%
same,%Inh,JNK2,8%
same,%Inh,JNK3,2%
Fc1ccc(-c2nn3c(OCC(F)(F)F)cccc3c2-c2ccncc2)cc1 [GW514784],%Inh,HPK1,6%
same,%Inh,HUNK,31%
same,%Inh,ICK,0%
same,%Inh,IGF1R,0%
same,%Inh,IKK-alpha,0%
same,%Inh,IKK-beta,0%
same,%Inh,IKK-epsilon,22%
same,%Inh,INSRR,0%
same,%Inh,INSR,0%
same,%Inh,IRAK1,19%
same,%Inh,IRAK3,0%
same,%Inh,IRAK4,0%
same,%Inh,ITK,9%
same,%Inh,[1],24%
same,%Inh,[2],14%
same,%Inh,[3],4%
same,%Inh,[4],0%
same,%Inh,JNK1,97.6%
same,%Inh,JNK2,99.9%
same,%Inh,JNK3,99.9%
[2H]C([2H])(c1cccc(C(F)(F)F)c1C)n1ccn2c(=O)nc(N3CCOCC3)cc12 [GSK2336394],%Inh,HPK1,27%
same,%Inh,HUNK,6%
same,%Inh,ICK,8%
same,%Inh,IGF1R,0%
same,%Inh,IKK-alpha,10%
same,%Inh,IKK-beta,16%
same,%Inh,IKK-epsilon,13%
same,%Inh,INSRR,0%
same,%Inh,INSR,2%
same,%Inh,IRAK1,16%
same,%Inh,IRAK3,0%
same,%Inh,IRAK4,16%
same,%Inh,ITK,17%
same,%Inh,[1],18%
same,%Inh,[2],0%
same,%Inh,[3],0%
same,%Inh,[4],0%
same,%Inh,JNK1,21%
same,%Inh,JNK2,23%
same,%Inh,JNK3,9%
COc1cc2c(cc1OCCN1CCN(C)CC1)ncc1c3ccc(C#N)cc3[nH]c21,%Inh,HPK1,11%
same,%Inh,HUNK,0%
same,%Inh,ICK,10%
same,%Inh,IGF1R,0%
same,%Inh,IKK-alpha,44%
same,%Inh,IKK-beta,29%
same,%Inh,IKK-epsilon,70%
same,%Inh,INSRR,0%
same,%Inh,INSR,0%
same,%Inh,IRAK1,97.2%
same,%Inh,IRAK3,84%
same,%Inh,IRAK4,100%
same,%Inh,ITK,38%
same,%Inh,[1],0%
same,%Inh,[2],60%
same,%Inh,[3],52%
same,%Inh,[4],93.4%
same,%Inh,JNK1,19%
same,%Inh,JNK2,0%
same,%Inh,JNK3,0%
C[C@@H](Oc1cc(-n2cnc3ccc(NC(=O)NC(C)(C)C)cc32)sc1C(N)=O)c1ccccc1Cl [GSK346294],%Inh,HPK1,35%
same,%Inh,HUNK,0%
same,%Inh,ICK,0%
same,%Inh,IGF1R,0%
same,%Inh,IKK-alpha,0%
same,%Inh,IKK-beta,0%
same,%Inh,IKK-epsilon,23%
same,%Inh,INSRR,0%
same,%Inh,INSR,0%
same,%Inh,IRAK1,15%
same,%Inh,IRAK3,12%
same,%Inh,IRAK4,0%
same,%Inh,ITK,14%
same,%Inh,[1],2%
same,%Inh,[2],0%
same,%Inh,[3],0%
same,%Inh,[4],0%
same,%Inh,JNK1,0%
same,%Inh,JNK2,6%
same,%Inh,JNK3,0%
c1ccc(-c2n[nH]cc2-c2ccnc3ccccc23)nc1 [GW271431],%Inh,HPK1,27%
same,%Inh,HUNK,4%
same,%Inh,ICK,0%
same,%Inh,IGF1R,12%
same,%Inh,IKK-alpha,0%
same,%Inh,IKK-beta,0%
same,%Inh,IKK-epsilon,22%
same,%Inh,INSRR,1%
same,%Inh,INSR,6%
same,%Inh,IRAK1,6%
same,%Inh,IRAK3,0%
same,%Inh,IRAK4,6%
same,%Inh,ITK,14%
same,%Inh,[1],10%
same,%Inh,[2],0%
same,%Inh,[3],3%
same,%Inh,[4],0%
same,%Inh,JNK1,17%
same,%Inh,JNK2,33%
same,%Inh,JNK3,12%
COc1ccc(COc2cc(-n3cnc4ccccc43)sc2C(N)=O)cc1 [GSK1024304],%Inh,HPK1,45%
same,%Inh,HUNK,14%
same,%Inh,ICK,0%
same,%Inh,IGF1R,8%
same,%Inh,IKK-alpha,0%
same,%Inh,IKK-beta,17%
same,%Inh,IKK-epsilon,0%
same,%Inh,INSRR,0%
same,%Inh,INSR,13%
same,%Inh,IRAK1,0%
same,%Inh,IRAK3,2%
same,%Inh,IRAK4,2%
same,%Inh,ITK,14%
same,%Inh,[1],0%
same,%Inh,[2],0%
same,%Inh,[3],0%
same,%Inh,[4],0%
same,%Inh,JNK1,18%
same,%Inh,JNK2,33%
same,%Inh,JNK3,10%
O=C1NC(=O)C(N2CCc3ccccc32)=C1c1cccc(Cl)c1 [SB-408010],%Inh,HPK1,19%
same,%Inh,HUNK,20%
same,%Inh,ICK,40%
same,%Inh,IGF1R,0%
same,%Inh,IKK-alpha,0%
same,%Inh,IKK-beta,10%
same,%Inh,IKK-epsilon,0%
same,%Inh,INSRR,0%
same,%Inh,INSR,0%
same,%Inh,IRAK1,0%
same,%Inh,IRAK3,0%
same,%Inh,IRAK4,0%
same,%Inh,ITK,15%
same,%Inh,[1],14%
same,%Inh,[2],0%
same,%Inh,[3],0%
same,%Inh,[4],0%
same,%Inh,JNK1,41%
same,%Inh,JNK2,34%
same,%Inh,JNK3,29%
